This note sets out measurements from PubChem BioAssay (NCI).

Some test systems named below: HCT-15 colon; HT29 colon; SNB-75 CNS; SNB-19 CNS; U251 CNS; PC-3 prostate; SK-MEL-5 melanoma; UACC-62 melanoma; LOX IMVI melanoma; SK-MEL-28 melanoma.
Holding throughout (assay): NCI-60 one-dose screen, 48 h (100 = growth as untreated, 0 = no growth, -100 = all killed)
Conditions in all cases: 10 µM unless noted

This is part of a sample that, as a whole, favours compounds with a hit. Of some 83,000 tested, about 20% had one in any assay.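 Percent growth is the endpoint: 0 to 100 indicates growth inhibition (40 means 60% inhibition), 0 means no net growth, and negative values indicate cell death.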 Unmarked numbers belong to inactive results. The source made the active and inactive calls. How the source made its calls: active means growth percent below 10; inactive means the rest.

`Nc1ccc(C2=NN(C(=O)c3cc(-c4ccc(Cl)cc4)nc4ccccc34)C(c3ccccc3)C2)cc1` (stereo not given): the growth with HCT-15 colon was 25.5%; in the assay with HT29 colon, 12.2%; with SNB-75 CNS, 40.2%; in the assay on SNB-19 CNS it was 34.1%; in the assay on U251 CNS, 40.1%; with PC-3 prostate it was 26.8%. The growth with SK-MEL-5 melanoma is 25.9%; in the assay on UACC-62 melanoma, 38.9%; in the assay on LOX IMVI melanoma, 42.5%; in the assay with SK-MEL-28 melanoma, 58.8%.

On to `C#C[C@@]1(O)[C@@H](CO)O[C@@H](n2cc(I)c3c(N)ncnc32)[C@@H]1O`, for which the growth with HCT-15 colon was 5.73% (active); in the assay with HT29 colon it was 2.8% (active); in the assay on SNB-75 CNS, -10.1% (active); in the assay on SNB-19 CNS, 8.06% (active); in the assay on U251 CNS, -0.637% (active); in the assay with PC-3 prostate, 4.04% (active). In addition, the growth is -9.34% (active) in the assay with SK-MEL-5 melanoma, 4.29% (active) with UACC-62 melanoma, -42.3% (active) in the assay with LOX IMVI melanoma and 43.2% in the assay with SK-MEL-28 melanoma.

Take `CC1(C)[C@@H](O)CC[C@]2(C)[C@H]3CC[C@@H]4[C@H]5[C@H](c6cn(-c7ccccc7)nn6)CC[C@]5(CO)CC[C@@]4(C)[C@]3(C)CC[C@@H]12`: the growth in the assay with HCT-15 colon is 88.8%; with HT29 colon, 84.7%; in the assay with SNB-75 CNS, 81.9%; in the assay on SNB-19 CNS it was 93.1%; in the assay on U251 CNS it was 89.6%; in the assay on PC-3 prostate, 52.8%. In addition, the growth is 83.7% in the assay on SK-MEL-5 melanoma, 79.6% with UACC-62 melanoma, 95.6% in the assay with LOX IMVI melanoma and 88.7% in the assay with SK-MEL-28 melanoma.

As for `Cc1nccc2c3ccc(OCc4cn(-c5ccc(Br)cc5)nn4)cc3n(CC(C)C)c12`, the growth with HCT-15 colon is 36.4%; with HT29 colon, 4.32% (active); in the assay on SNB-75 CNS, 89.5%; in the assay on SNB-19 CNS, 59.6%; in the assay with U251 CNS, 36.9%; in the assay on PC-3 prostate it was 30.7%. In addition, the growth in the assay with SK-MEL-5 melanoma is 13.1%; in the assay with UACC-62 melanoma, 38.4%; with LOX IMVI melanoma it was 52.2%; in the assay with SK-MEL-28 melanoma it was 67.2%.

Consider `COc1ccc(-c2[nH]c3ccc(OC)cc3c2C=C(C#N)C#N)cc1`, for which the growth in the assay on HCT-15 colon is 38.6%; with HT29 colon, 15%; with SNB-75 CNS it was 21.3%; in the assay with SNB-19 CNS, 76.2%; in the assay on U251 CNS, 35.7%; in the assay with PC-3 prostate, 21.7%. The growth is 15.5% in the assay with SK-MEL-5 melanoma, 33.1% in the assay on UACC-62 melanoma, 63% in the assay on LOX IMVI melanoma and 54.2% with SK-MEL-28 melanoma.

As to `COCCOCCOCc1n(Cc2ccc3ccccc3n2)c2ccccc2[n+]1Cc1ccc2ccccc2n1`, the growth was 109% in the assay with HCT-15 colon; 15.3% with HT29 colon; 4.56% (active) in the assay on SNB-75 CNS; 22.4% in the assay with SNB-19 CNS; 10.8% in the assay with U251 CNS; 13.7% in the assay on PC-3 prostate. In addition, the growth is -14.6% (active) in the assay with SK-MEL-5 melanoma, 14.5% in the assay on UACC-62 melanoma, 28.6% with LOX IMVI melanoma and 41.8% in the assay with SK-MEL-28 melanoma.

Turning to `O=C1Nc2ccc(Cl)cc2/C1=N/c1nc(-c2ccc(Cl)cc2)cs1`, the growth in the assay with HCT-15 colon was 26.7%; in the assay on HT29 colon it was -0.232% (active); with SNB-75 CNS, 26.2%; in the assay with SNB-19 CNS, 10.8%; in the assay with U251 CNS, -3.58% (active); with PC-3 prostate, 2.97% (active). Also, the growth with SK-MEL-5 melanoma was 8.24% (active); with UACC-62 melanoma, -46.6% (active); in the assay with LOX IMVI melanoma it was -7.47% (active); with SK-MEL-28 melanoma, 16.3%.

In the case of `C=C1C(=O)O[C@H]2[C@H]1CC/C(C=Nc1c(N)cc(C(F)(F)F)cc1Br)=C\CC[C@@]1(C)O[C@@H]21`, the growth with HCT-15 colon was -55.1% (active); in the assay with HT29 colon, -36.4% (active); in the assay with SNB-75 CNS, 76.1%; in the assay on SNB-19 CNS it was 33.7%; in the assay with U251 CNS, 25.7%; in the assay with PC-3 prostate it was 6.24% (active). Moreover, the growth with SK-MEL-5 melanoma was 33.7%; with UACC-62 melanoma, 4.73% (active); in the assay on LOX IMVI melanoma it was -74.4% (active); in the assay with SK-MEL-28 melanoma it was -12.3% (active).

With `Cc1ccccc1NC(=O)c1sc2nc(C)c(C(C)O)cc2c1N` (stereo not given), the growth in the assay on HCT-15 colon is 35.3%; in the assay on HT29 colon it was 3.12% (active); with SNB-75 CNS, 53.9%; in the assay with SNB-19 CNS, 32.5%; in the assay on U251 CNS, 28.8%; with PC-3 prostate, 60.9%. Further, the growth is 31.4% with SK-MEL-5 melanoma, 25.5% in the assay with UACC-62 melanoma, 44.2% with LOX IMVI melanoma and 67.2% in the assay with SK-MEL-28 melanoma.

For the molecule `O=C1C(Cl)=C(NCCCN(CCCNC2=C(Cl)C(=O)c3ccccc3C2=O)C2=C(Cl)C(=O)c3ccccc3C2=O)C(=O)c2ccccc21`, the growth in the assay with HCT-15 colon is 37.1%; with HT29 colon it was 12.4%; in the assay on SNB-75 CNS, 104%; in the assay with SNB-19 CNS, 72.9%; in the assay on U251 CNS, 37.4%; in the assay on PC-3 prostate it was 47%. Further, the growth in the assay with SK-MEL-5 melanoma is -59.1% (active); in the assay on UACC-62 melanoma, 17.9%; in the assay with LOX IMVI melanoma it was 10.8%; in the assay with SK-MEL-28 melanoma it was 71.7%.

Consider `Clc1ccc2c(NCCCNC3CCCCC3)ccnc2c1`, for which the growth in the assay on HCT-15 colon was 84.8%; in the assay on HT29 colon it was 48.1%; in the assay with SNB-75 CNS, 89.8%; in the assay on SNB-19 CNS, 110%; in the assay on U251 CNS it was 93.8%; with PC-3 prostate, 87.3%. Also, the growth was 99.9% in the assay on SK-MEL-5 melanoma, 111% in the assay on UACC-62 melanoma, 96.7% with LOX IMVI melanoma and 116% with SK-MEL-28 melanoma.

For the molecule `NS(=O)(=O)c1ccc(C2C3=C(CCCC3=O)OC3=C2C(=O)c2ccccc2C3=O)cc1` (stereo not given), the growth was 2.23% (active) in the assay on HCT-15 colon; -29.3% (active) in the assay with HT29 colon; -99.5% (active) with SNB-75 CNS; -1.37% (active) in the assay with SNB-19 CNS; -86.7% (active) in the assay with U251 CNS; -1.42% (active) with PC-3 prostate. For the same molecule, the growth was -95.3% (active) with SK-MEL-5 melanoma, -59.7% (active) in the assay with UACC-62 melanoma, -72.7% (active) in the assay on LOX IMVI melanoma and -57.5% (active) in the assay with SK-MEL-28 melanoma.

Turning to `COc1cc2c(cc1OC)C(Sc1ccc(Cl)cc1)c1c(nc(N)c(C#N)c1N)O2` (stereo not given), the growth with HCT-15 colon was -66.2% (active); in the assay on HT29 colon, -61.9% (active); in the assay with SNB-75 CNS, -17.4% (active); in the assay with SNB-19 CNS it was 22.1%; in the assay on U251 CNS, -62.5% (active); in the assay on PC-3 prostate, 5.11% (active). Besides, the growth in the assay with SK-MEL-5 melanoma is 12.5%; in the assay with UACC-62 melanoma, -23.8% (active); in the assay on LOX IMVI melanoma, -88.9% (active); in the assay on SK-MEL-28 melanoma, -3.09% (active).
